Data on 24 compounds can be found in PubChem BioAssay (NCATS).

The target of assay [1] is Pyruvate kinase PKM (Homo sapiens) (UniProt P14618). Nature of the assay: qHTS Assay for Activators of Human Muscle Pyruvate Kinase (AID 954; active means well fitted curve in the direction sought with a large enough effect, not every such curve was filed as active). A digest of the protocol: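 ATP production by PKM2 detected via luciferase luminescence after 1 h room-temperature reaction (0.1 nM enzyme, PEP at Km 0.5 mM, ADP 0.1 mM, pH 7.2 imidazole buffer). Inhibition scaled to no-enzyme control; activation referenced to 0.3 nM enzyme wells.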
Chain of Pyruvate kinase PKM (Homo sapiens) (P14618 whole entry, looked up): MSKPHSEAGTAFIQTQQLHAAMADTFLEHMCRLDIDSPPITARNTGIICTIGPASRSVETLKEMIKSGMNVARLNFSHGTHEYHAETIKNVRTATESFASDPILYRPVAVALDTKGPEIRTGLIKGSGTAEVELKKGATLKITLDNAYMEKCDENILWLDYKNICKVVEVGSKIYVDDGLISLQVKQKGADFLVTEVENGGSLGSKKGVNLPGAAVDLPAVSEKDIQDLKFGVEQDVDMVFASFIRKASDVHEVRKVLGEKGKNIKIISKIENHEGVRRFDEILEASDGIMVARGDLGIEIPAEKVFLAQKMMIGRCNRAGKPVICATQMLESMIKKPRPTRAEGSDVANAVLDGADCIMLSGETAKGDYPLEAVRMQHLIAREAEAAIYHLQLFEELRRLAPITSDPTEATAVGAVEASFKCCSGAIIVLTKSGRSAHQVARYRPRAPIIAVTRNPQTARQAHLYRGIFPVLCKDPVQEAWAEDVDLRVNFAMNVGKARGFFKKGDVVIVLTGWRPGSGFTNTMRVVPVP
Background: In qHTS, concentration-response curves come from the screen itself.

Assay [2] is described as follows: MultiTox-Fluor Cytotoxicity Assay - LYMP1-003 - Dead Cells (AID 961). Further: nearly all actives have a fitted effect of over 70% in size. Further: potency means the concentration at half of the fitted maximal effect. A digest of the protocol:
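Dead-cell protease release, detected as bis-AAF-R110 fluorescence at 485/520 nm, was measured in LYMP1-003 cells after 16 h compound treatment at 37 C. AC50 values came from Hill-modeled qHTS curves normalized to DMSO (0%) and 15 uM tetraoctylammonium bromide (100%).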

Assay [3] is described as follows: MultiTox-Fluor Cytotoxicity Assay - LYMP1-003 - Live Cells (AID 962).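 Further: cells exposed to compound for 16 hours at 37 °C.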 Further: potency means the concentration at half of the fitted maximal effect. A digest of the protocol: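 Human lymphoblastoid line LYMP1-003 in complete culture medium, treated 16 hr with titrated compounds. Viable cells quantified via cell-permeant GF-AFC substrate fluorescence; AC50 derived by Hill fitting.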
Assay [4] can be described thus: Cell Viability - LYMP1-003 - Assay at 24 hr (AID 963). Further: potency means the concentration at half of the fitted maximal effect. A digest of the protocol: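 The lymphoblastoid line was treated with titrated compounds for 24 hours, and viable cell number estimated from luciferase-based ATP luminescence.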
The nature of assay [5]: Cell Viability - LYMP1-003 - Assay at 40 hr (AID 964). Further: nearly all actives have a fitted effect of over 60% in size. Further: potency means the concentration at half of the fitted maximal effect. The essentials:
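Acute toxicity is scored as a concentration-dependent loss of intracellular ATP in LYMP1-003 cells (2500/well, complete medium) after 40 hr at 37 C, measured by CellTiter-Glo luminescence; AC50 values derive from standard Hill modelling.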

The nature of assay [6]: Cell Viability - LYMP2-003 (AID 965).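 Further: cells exposed to compounds for 24 h before reading; nearly all actives have a fitted effect of over 50% in size.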 Further: potency means the concentration at half of the fitted maximal effect. The essentials: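 Human lymphoblastoid cells (2500/well) were pre-incubated 5 hr at 37 C, then exposed to compounds over a concentration range for 24 hr at 37 C. Intracellular ATP was read by CellTiter-Glo luminescence; AC50 came from Hill-equation fits.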
Assay [7] in a line: Cell Viability - LYMP2-004 (AID 966). Further: nearly all actives have a fitted effect of over 65% in size. Further: potency means the concentration at half of the fitted maximal effect. The essentials: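 Viable-cell number estimated from ATP luminescence (CellTiter-Glo) in 2500 human lymphoblastoid cells/well after 24 hr at 37 C with compound. AC50 fitted to the standard Hill equation.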
Assay [8] in a line: Cell Viability - LYMP2-005 (AID 967). Further: potency means the concentration at half of the fitted maximal effect. The essentials:
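CellTiter-Glo luminescence (cellular ATP) read-out; LYMP2-005 lymphoblastoid cells, 2500/well, 5 h pre-incubation, then 24 h compound exposure at 37 C in complete medium. Tetraoctylammonium bromide positive control; AC50 by standard Hill fit.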

The nature of assay [9]: Cell Viability - LYMP2-009 (AID 968). Further: nearly all actives have a fitted effect of over 55% in size. Further: potency means the concentration at half of the fitted maximal effect.
Assay [10] is described as follows: Cell Viability - LYMP2-011 (AID 969). Further: nearly all actives have a fitted effect of over 60% in size. Further: potency means the concentration at half of the fitted maximal effect. The essentials:
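Cells seeded at 2500 per well rest 5 hr before compound addition, then incubate 24 hr at 37 C. CellTiter-Glo reagent is added for 30 min at room temperature before luminescence detection.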

Assay [11] is described as follows: Cell Viability - LYMP2-013 (AID 970). Further: nearly all actives have a fitted effect of over 55% in size. Further: potency means the concentration at half of the fitted maximal effect. A digest of the protocol: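 In complete culture medium, human lymphoblastoid cells were dosed for 24 hr at 37 C, with tetraoctylammonium bromide (6.4pM to 92 uM) as positive control. Viability reflects luciferase-based ATP signal; AC50 derived from concentration-response curves.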
Assay [12] can be described thus: Cell Viability - LYMP2-015 (AID 971). Further: nearly all actives have a fitted effect of over 55% in size. Further: potency means the concentration at half of the fitted maximal effect. The essentials: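 AC50 values reflect Hill-model fits of ATP-based luminescence (CellTiter-Glo) from a human lymphoblastoid line, 2500 cells/well, treated 24 hr at 37 C.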
The nature of assay [13]: Cell Viability - LYMP2-017 (AID 972). Further: nearly all actives have a fitted effect of over 55% in size. Further: potency means the concentration at half of the fitted maximal effect. The essentials: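 In this qHTS format, lymphoblastoid cells in complete medium receive test compound for a day at 37 C before ATP content is quantified by luciferase luminescence. Reported AC50 figures come from standard Hill-equation curve fitting.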
Assay [14] in a line: Cell Viability - LYMP2-019 (AID 973). Further: nearly all actives have a fitted effect of over 55% in size. Further: potency means the concentration at half of the fitted maximal effect. The essentials: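 AC50 values come from Hill-equation modelling of qHTS concentration-response curves, where viability is measured as luciferase-based ATP luminescence in the lymphoblastoid line after 24 hr compound exposure in complete culture medium.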
A short description of assay [15]: Cell Viability - LYMP2-021 (AID 974). Further: potency means the concentration at half of the fitted maximal effect. The essentials: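 In qHTS format, compounds are tested against 2500 lymphoblastoid cells per well for 24 h; viable cell number is inferred from ATP-driven luciferase light, and Hill-equation fitting yields AC50 values.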
Assay [16] in a line: Cell Viability - LYMP2-023 (AID 975). Further: nearly all actives have a fitted effect of over 55% in size. Further: potency means the concentration at half of the fitted maximal effect. A digest of the protocol: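 In this qHTS, ATP-based luciferase luminescence (CellTiter-Glo) is quantified in human lymphoblastoid cells after 24 hr compound treatment at 37 C; tetraoctylammonium bromide serves as positive control. Concentration-response curves are Hill-fitted to give AC50.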
Assay [17] can be described thus: Cell Viability - LYMP2-025 (AID 976). Further: potency means the concentration at half of the fitted maximal effect. A digest of the protocol: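 Luminescent ATP readout after 24 hr treatment of a human lymphoblastoid line (LYMP2-025, 2500 cells/well, 37 C). Reagent developed 30 min at room temperature; AC50 fitted with the Hill equation.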
In assay [18] the target is Pyruvate kinase (Leishmania mexicana) (UniProt Q27686). As to the kind of experiment: qHTS Validation Assay for Activators of Leishmania Mexicana Pyruvate Kinase (AID 959). The essentials: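 Purified LmPYK (E451W mutant, 0.2 nM) was incubated 1 h at room temperature with 0.5 mM PEP and 0.1 mM ADP in 50 mM imidazole pH 7.2, 50 mM KCl, 7 mM MgCl2; ATP formed was read by PKLight luminescence, normalized to DMSO wells.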
Chain of Pyruvate kinase (Leishmania mexicana) (Q27686 2-499 E452W): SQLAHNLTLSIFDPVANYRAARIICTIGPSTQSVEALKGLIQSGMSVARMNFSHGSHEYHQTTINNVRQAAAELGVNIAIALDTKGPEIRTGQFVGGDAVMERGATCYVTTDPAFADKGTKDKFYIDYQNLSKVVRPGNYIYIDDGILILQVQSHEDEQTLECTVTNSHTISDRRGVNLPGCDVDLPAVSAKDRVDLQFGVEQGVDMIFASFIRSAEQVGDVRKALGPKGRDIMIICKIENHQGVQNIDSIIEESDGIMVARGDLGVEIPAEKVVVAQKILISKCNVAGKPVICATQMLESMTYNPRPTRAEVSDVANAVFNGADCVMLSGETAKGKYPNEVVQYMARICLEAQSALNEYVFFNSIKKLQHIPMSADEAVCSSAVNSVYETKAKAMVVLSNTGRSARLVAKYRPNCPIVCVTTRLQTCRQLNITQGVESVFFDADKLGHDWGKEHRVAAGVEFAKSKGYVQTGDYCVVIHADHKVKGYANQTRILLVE

A short description of assay [19]: MultiTox-Fluor Cytotoxicity Assay - LYMP1-002 - Dead Cells (AID 960). Further: nearly all actives have a fitted effect of over 60% in size. The essentials: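 Concentration-dependent increases in membrane-leaked protease activity are quantified in LYMP1-002 cells after 16 hr treatment; values are normalized against DMSO and tetraoctylammonium bromide (15 uM) controls and AC50 derived by Hill modeling.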
The target of assay [20] is Pyruvate kinase PKM (Homo sapiens) (UniProt P14618). Nature of the assay: qHTS Assay for Inhibitors of Human Muscle Pyruvate Kinase (AID 958). The settings on record: purified human PKM enzyme activity. A digest of the protocol:
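PKM2, human, >95% pure, 0.1 nM; PEP 0.5 mM (Km), ADP 0.1 mM; 50 mM imidazole pH 7.2, 50 mM KCl, 0.01% Tween 20, 0.05% BSA; 1 h RT; luciferase luminescence readout.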

Inconclusive results are not listed. The source made the active and inactive calls. Unless noted, the call rests on the fitted dose curve; in most records, active means well fitted curve in the direction sought with a large enough effect; inconclusive means small, poorly fitted or top-dose-only effect, or another doubt; inactive means no such curve, though single readings can be large; an effect the other way counts as inactive or inconclusive. Peptide text beside a SMILES is read from it.

Turning to `NCCCCNCCCN`, the call in assay [1] was inactive.

Take `Nc1nc(OCc2ccccc2)c2[nH]cnc2n1`: the compound was called inactive in assay [1].

With `NC(=NCc1ccccc1)NC(=O)c1nc(Cl)c(N)nc1N`, in assay [1], the result was inactive.

Turning to `CN(C)c1ccc2nc3ccc(=[N+](C)C)cc-3sc2c1`, the Potency was 39.8 µM (active) in assay [2]; 7.94 µM (active) in assay [3]; 7.94 µM (active) in assay [4]; 3.98 µM (active) in [5]; 3.98 µM (active) in assay [6]; 5.01 µM (active) in [7]. Besides, the Potency in [8] was 5.01 µM (active); in assay [9], 5.01 µM (active); in [10], 6.31 µM (active); in assay [11], 7.94 µM (active); in [12], 3.98 µM (active); in [13], 6.31 µM (active). Moreover, the Potency in assay [14] is 3.16 µM (active); in assay [15], 7.94 µM (active); in assay [16], 3.98 µM (active); in [17] it was 3.98 µM (active).

Consider `O=c1ccc2ccc(O)c(O)c2o1`, for which, in assay [1], the outcome was inactive. Besides, the Potency in [18] was 15.8 µM (active).

As for `CC(C)c1ccc2c(c1)c(SC(C)(C)C)c(CC(C)(C)C(=O)O)n2Cc1ccc(Cl)cc1`, in assay [1], the compound was called inactive.

`CC1(C)NC(=O)N(c2ccc([N+](=O)[O-])c(C(F)(F)F)c2)C1=O`: the compound was called inactive in [1].

Consider `COc1c2occc2cc2ccc(=O)oc12`, for which, in assay [19], the compound was classed as inactive. The Potency entry in [2], in assay [3], in assay [4], in assay [5], in assay [6] and in assay [7] was “inactive” throughout. For the same compound, the Potency entry in assay [8], in assay [9], in assay [10], in [11], in [12] and in assay [13] was “inactive” in each case. Besides, the Potency result in assay [14], in [15], in [16] and in [17] was “inactive” in each case.

`CCc1nc(N)nc(N)c1-c1ccc(Cl)cc1`: the outcome in [19] was inactive. Further, the Potency entry in [2], in assay [3], in assay [6], in assay [7], in assay [8] and in assay [11] was “inactive” in each case. For the same compound, the Potency entry in assay [13], in assay [16] and in assay [17] was “inactive” throughout. In addition, in assay [5], the Potency is 7.94 µM (active).

For `Nc1ccc(S(N)(=O)=O)cc1`, the outcome in assay [19] was inactive. For the same compound, the Potency entry in assay [2], in [3], in [4], in [5], in assay [6] and in [7] was “inactive” each time. Besides, the Potency entry in assay [8], in assay [9], in assay [10], in [11], in assay [12] and in assay [13] was “inactive” in each case. The Potency result in assay [14], in assay [15], in assay [16] and in assay [17] was “inactive” each time.

As for `COC(=O)[C@H](Cc1ccccc1)NC(=O)[C@@H](N)CC(=O)O` (H-Asp-Phe-OMe), the Potency result in assay [2], in assay [3], in assay [4], in [5], in [6] and in [7] was “inactive” in each case. Further, the Potency entry in [8], in assay [9], in assay [10], in [11], in assay [12] and in [13] was “inactive” throughout. In addition, the Potency result in [14], in [15], in assay [16] and in assay [17] was “inactive” each time.

As for `COc1ccc2cc([C@H](C)C(=O)O)ccc2c1`, the result in assay [1] was inactive.

As for `O=C(CCc1ccc(O)cc1)c1c(O)cc(O)cc1O`, the compound was classed as inactive in assay [1].

For `NS(=O)(=O)c1cc(C(=O)O)c(NCc2ccco2)cc1Cl`, the result in assay [19] was inactive. The Potency result in [2], in assay [3], in [4], in assay [5], in [6] and in assay [7] was “inactive” throughout. The Potency result in assay [8], in assay [9], in [10], in [11], in [12] and in [13] was “inactive” in each case. Besides, the Potency result in assay [14], in assay [15], in assay [16] and in [17] was “inactive” throughout.

`CC(=O)N1CCN(c2ccc(OC[C@H]3CO[C@](Cn4ccnc4)(c4ccc(Cl)cc4Cl)O3)cc2)CC1`: in assay [1], the outcome was inactive.

`O=Nc1c(-c2c(O)[nH]c3cc(Br)ccc23)[nH]c2ccccc12`: the call in assay [1] was inactive. Further, the Potency in [20] is 15.8 µM (active). Moreover, in assay [18], the Potency result is “inactive”.

`C[C@H](Cc1ccc(O)c(O)c1)[C@@H](C)Cc1ccc(O)c(O)c1`: the outcome in [1] was inactive.

For the compound `CC1(C)C(=O)N(CCN2CCC(C(=O)c3ccc(F)cc3)CC2)c2ccccc21`, in assay [1], the result was inactive.

For `CNC[C@H](O)c1ccc(O)c(O)c1`, the compound was classed as inactive in [1].

As to `Cc1c(OCC(F)(F)F)ccnc1CS(=O)c1nc2ccccc2[nH]1` (configuration not stated), in [1], the call was inactive.

In the case of `O=C1NC(=O)C(c2ccccc2[N+](=O)[O-])=C1Nc1ccc(O)c(Cl)c1`, the compound was classed as inactive in [1].

For the compound `O=c1cc(N2CCOCC2)oc2c(-c3ccccc3)cccc12`, the call in assay [1] was inactive.

`NNc1nncc2ccccc12`: the result in assay [1] was inactive. The Potency in assay [20] was 7.94 µM (active). In addition, the Potency result in assay [18] was “inactive”.

For `Oc1ccc(-c2nc(-c3ccc(F)cc3)c(-c3ccncc3)[nH]2)cc1`, the compound was classed as inactive in assay [1].
